SMARCA2 act – SMARCA2 (BRM) function activators, primary screen, cell-based, luminescence, high throughput; MG213 cells, MMTV-luciferase reporter, dexamethasone, overnight; activation, % at 9.1 µM; 370,000 tested, 1% active; AID 652017, 2013; in the data active = activation above about 7.8%;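 also: 0% = vehicle wells and 100% = reference activator wells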
hgDAF-12 ag – H. glycines DAF-12 receptor agonists, primary screen, cell-based, luminescence, HEK293, GAL4 fusion, UAS-luciferase; Nuclear hormone receptor DAF-12 (Heterodera glycines), GAL4 fusion; HEK293 GAL4-hgDAF12 UAS-luciferase reporter, agonist luminescence; normalized to butyrate control; activation, % at 6.8 µM; 370,000 tested, 1.8% active;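 active = activation above a cutoff set at the mean of all screened compounds plus 3 SD, cut at about 10% in these data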;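 also: 0% = DMSO wells and 100% = sodium butyrate wells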
DAX1 inh-1 – DAX1 (NR0B1) inhibitors, primary screen, cell-based, HEK293, Gal4-DAX1, luciferase luminescence; Nuclear receptor subfamily 0 group B member 1 (Homo sapiens), P51843; HEK293 Gal4-DAX1 luciferase reporter; inhibition, % at 6.75 µM; 340,000 tested, 0.99% active;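 active = inhibition above the mean over all tested compounds plus 3 SD, cut at about 4.2% in these data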;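 also: 0% = DAX1-transfected cells with DMSO and 100% = empty-vector control cells with DMSO; inhibition shows as a rise in luminescence from relieved DAX1 repression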
Target sequence (P51843 207-470 limits assumed): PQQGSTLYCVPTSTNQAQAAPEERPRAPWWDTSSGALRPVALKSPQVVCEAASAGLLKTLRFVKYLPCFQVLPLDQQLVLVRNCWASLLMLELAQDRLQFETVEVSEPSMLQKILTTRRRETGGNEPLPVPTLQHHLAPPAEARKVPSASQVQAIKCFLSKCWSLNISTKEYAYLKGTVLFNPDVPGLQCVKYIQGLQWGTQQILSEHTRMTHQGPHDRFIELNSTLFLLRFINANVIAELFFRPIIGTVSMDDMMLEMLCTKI
hcDAF-12 act – H. contortus DAF-12 nuclear receptor activators, primary screen, cell-based, luminescence, HEK293, lit1-tk-luc reporter; HEK293 hcDAF-12 lit1-tk-luc reporter; 0% DMSO, 100% Δ7-dafachronic acid; activation, % at 6.8 µM; 370,000 tested, 1.4% active;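 active = activation above the mean of all tested compounds plus 3 SD, cut at about 5.5% in these data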;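 also: 100% = response to 3 µM Δ7-dafachronic acid high control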
DAX1 inh-2 – DAX1 (NR0B1) inhibitors on StAR promoter, primary screen, cell-based, luminescence, SF-1 (NR5A1), full-length DAX-1. HEK293T StAR-luciferase reporter, SF-1/DAX-1 repression relief. inhibition, % at 6.8 µM. 370,000 tested, 1.1% active;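 active = inhibition above the mean over all tested compounds plus 3 SD, cut at about 3.6% in these data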;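 also: 0% = DAX-1 cells with DMSO and 100% = cells lacking DAX-1 with DMSO; higher inhibition means more luminescence from relief of DAX-1 repression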
ssDAF-12 act – S. stercoralis DAF-12 nuclear receptor activators, primary screen, cell-based, luminescence, HEK293, GRIP1 co-expression, lit1-tk-luc. Nuclear hormone receptor DAF-12 (Strongyloides stercoralis). HEK293 ssDAF-12/GRIP1 lit1-tk-luc reporter; % of 3 µM dafachronic acid response. activation, % at 6.8 µM. 370,000 tested, 1% active;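 active = activation above the mean over all tested compounds plus 3 SD, cut at about 0.9% in these data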;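 also: 0% = DMSO-only wells and 100% = 3 µM delta7-dafachronic acid wells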
Numbers without * were called inactive; · = not tested or not shown; ! = not active in a repeat. Shown are actives, neighbours in structure and some others; about 4.8% of the full set was active somewhere.

SMILES	SMARCA2 act	hgDAF-12 ag	DAX1 inh-1	hcDAF-12 act	DAX1 inh-2	ssDAF-12 act
CCOC(=O)C1[C@H]2C(=O)N(C(C)c3ccc(OC)cc3)C[C@]23C=C[C@H]1O3 (stereo partly drawn)	-2	-1	0	0	0	-1
COc1ccc(Cc2c(-c3cccc(Br)c3)nc3cc(C)c(Br)c(C)n23)c(C)c1	0	-7	·	5	-2	1
O=C(CSc1ncccc1-c1nc2ccccc2[nH]1)NCc1ccco1	1	1	-1	2	0	0
CC(Cc1ccco1)NC(=O)c1cccc(S(=O)(=O)N(C)C)c1 (stereo not drawn)	3	12*	1	4	1	0
C=CCn1nc2ccccc2c1OCCO	2	5	3	6.0*	0	0
COCCCNC(=O)COc1ccc(Br)cc1Cl	3	11*	1	-1	1	-1
O=C(Cn1cnc2ccccc2c1=O)N1CCN(Cc2ccc(F)cc2)CC1	-4	-1	·	0	-1	-1
Cc1cc(C(=O)NNc2ccc(F)cc2F)no1	-2	-2	7.6*	-2	0	-1
Cn1nc2sc3ccccc3n2c(=O)c1=O	-5	2	0	4	0	-1
COc1ccc(NC(=O)N(C)[C@H]2C[C@H]3c4[nH]c5c(-c6ccccc6)cccc5c4CCN3C(=O)[C@H]2[C@H](C)O)cc1	0	-5	·	-2	-1	-1
Cc1ccc(NC(=O)CCCc2ccccc2)nc1	5	8	1	2	3.8*	-1
Cc1ccc(NC(=O)NNC(=O)CSC2CCc3ccccc32)c(C)c1 (stereo not drawn)	-1	-1	·	2	2	0
CCN(Cc1ccccc1)C(=O)C1CCCN(c2ncccn2)C1 (stereo not drawn)	-2	0	·	-4	-1	-2
O=S(=O)(c1cccs1)N1CN(Cc2ccco2)c2nc3ccccc3nc21	0	2	3	0	-1	0.9*
COC(=O)C[C@H]1CC[C@H]2[C@H](COc3ccc(NS(=O)(=O)c4ccccc4C)cc3C(=O)N2C)O1	-5	-2	·	-2	-1	-1
O=C1N=C(N2CCOCC2)SC1=C1CCCCC1	4	4	6.8*	-1	0	-1
COc1ccc(S(=O)(=O)N2CCCCCC2)cc1	-3	0	1	-1	1	-1
Cc1c(C(=O)O)cnc2cc(-c3ccc(Cl)cc3)nn12	-2	5	1	2	0	1.1*
Fc1ccc(F)c(NC2=NCCCCC2)c1	-2	1	0	-2	0	-1
COc1ccccc1NC(=S)NNC(=O)c1ccccc1Br	6	10	-1	4	2	1.3*
Cc1cc(C)c(C)c(S(=O)(=O)N2CCN(C)CC2)c1C	-3	3	8.9*	-2	0	0
N#Cc1ccccc1OCC(=O)Nc1ccc2c(c1)OCCCO2	6	8	0	-1	1	-1
COc1cc(OC)c(Nc2cc(C)nc3nc(C)nn23)cc1Cl	-1	-1	7.2*	-2	0	-1
CCN1C(=O)Nc2cccc3cccc1c23	3	-2	4.8*	1	-1	0
O=C(N/N=C/c1ccc(O)cc1)c1cc(C23CC4CC(CC(C4)C2)C3)[nH]n1	0	1	-1	-1	1	1.0*
SMILES	SMARCA2 act	hgDAF-12 ag	DAX1 inh-1	hcDAF-12 act	DAX1 inh-2	ssDAF-12 act
CCCn1c2c(c(O)c(C(=O)Nc3nc4ccccc4s3)c1=O)CCCC2	1	1	2	6.0*	0	0
CCOC(=O)c1[nH]c2ccccc2c1NC(=O)CN(C)C	4	-1	0	2	0	-2
CC(C)C1Cc2c(sc(NC(=S)NC(=O)c3ccccc3)c2C#N)CO1 (stereo not drawn)	-1	3	1	0	0	-1
CNS(=O)(=O)c1ccc(NC(=O)c2ccoc2C)cc1	3	2	1	1	0	-1
CCS(=O)(=O)N(C)C[C@@H]1OCc2ccccc2-c2c(n(C)c3ccccc23)C(=O)N([C@H](C)CO)C[C@@H]1C	-4	-3	·	-2	-1	-1
O=C(Cn1nnc2ccccc21)NC1CCCCC1	0	1	2	1	0	-1
Fc1ccc(-c2nc3c4ccccc4ccn3c2Cc2ccccc2)cc1	7	2	1	2	-1	1.6*
Cc1ccccc1NC(=O)OC1CCC12CCC(c1ccccc1)CC2 (stereo not drawn)	-4	2	·	-2	-1	-1
Cc1cccc(C2=CC(=O)CC(C)(C)C2=O)c1	-1	1	·	0	2	-1
c1ccc(Cn2c(SC3CCCCC3)nnc2-c2cccnc2)cc1	-3	-3	·	1	-1	-2
CCC(=O)c1ccc(OCC(=O)Nc2nc(-c3cccnc3)cs2)cc1	-3	2	-2	3	1	0
COc1cccc(-c2ccc(CC[C@H]3O[C@H]4CC[C@H](CO)O[C@H]4C[C@H]3NS(C)(=O)=O)cc2)c1	-2	0	·	-1	0	-1
Fc1ccc(CSc2nc3ccccc3[nH]2)cc1	1	12*	3	3	3	0
CCOC(=O)CC[C@H]1CC[C@]2(CCCN(C(=O)c3ccco3)C2)O1	-4	0	·	0	0	-1
Cc1ccc(/C=N/Nc2nc3ccccc3[nH]2)s1	3	10	0	6.1*	3	1
COC(=O)C1CN(Cc2ccc(F)cc2)CCS(=O)(=O)N1Cc1cn(Cc2ccc(Cl)cc2)nn1 (stereo not drawn)	-1	-1	·	-1	1	-2
O=C(C[C@H]1C[C@H](C(=O)N2CCOCC2)[C@@]2(CCC3CCCC3)c3[nH]c4ccc(Cl)cc4c3CCN2C1=O)NCCN1CCOCC1	-6	-1	1	0	0	-1
C[C@@H]1ON(C)[C@H]2C[C@H]3c4[nH]c5c(-c6ccc7c(c6)OCO7)cccc5c4CCN3C[C@@H]12	-3	0	·	-1	0	-1
O=C(Cc1ncc(C(F)(F)F)cc1Cl)NCCc1ccccn1	7.9*	0	0	-1	0	0
CCOc1ccc(N(CC(=O)NC(C)(C)C)S(=O)(=O)c2c(C)noc2C)cc1	0	1	6.8*	0	0	-1

Bioassay records as filed in PubChem.
